Laboratory results published in PubChem BioAssay (EPA / NIEHS).
Results filed as inconclusive are left out. Calls of active or inactive are those of the source. Rule for the calls, unless noted: active = hit-call score of the fitted dose curve at least 0.9, where 1 is the maximum; inconclusive = response in the unintended direction; inactive = score below 0.9.

How the values were obtained:
[1] = Tanguay_ZF_120hpf_SNOU_legacy: (Legacy) Oregon State University Tanguay Lab 120 Hour Post-fertilization zebrafish Assay for Snout Malformation (AID 2283637)
Summary of the method: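 Tropical 5D wild-type zebrafish embryos, dechorionated with pronase at 4 hpf, were exposed singly from 6 hpf to 120 hpf statically at 28C in 0.64% DMSO. Snout malformation was scored present/absent by brightfield microscopy, fitted against DMSO.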

[2] = Tanguay_ZF_120hpf_JAW_legacy: (Legacy) Oregon State University Tanguay Lab 120 Hour Post-fertilization zebrafish Assay for Jaw Malformation (AID 2283638);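 for AC50: active means more embryos with jaw malformation than DMSO controls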
Summary of the method: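 Wild-type 5D embryos, chorion removed at 4 hpf, dosed singly from 6 hpf; 28C static, sealed, foil-covered, to 120 hpf. Endpoint: jaw defect yes/no (brightfield); mortality excludes scoring.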

[3] = Tanguay_ZF_120hpf_OTIC_legacy: (Legacy) Oregon State University Tanguay Lab 120 Hour Post-fertilization zebrafish Assay for Otic Vesicle Malformation (AID 2283639)
Summary of the method: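 Tropical 5D wild-type zebrafish embryos statically exposed in 0.64% DMSO at 28C until 120 hpf; 5uM trimethyltin chloride as positive control. Otic vesicle malformation scored present/absent by brightfield; dead embryos not scored; gain fitted versus DMSO.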

[4] = Tanguay_ZF_120hpf_PE_legacy: (Legacy) Oregon State University Tanguay Lab 120 Hour Post-fertilization zebrafish Assay for Pericardial Edema (AID 2283640);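 for AC50: potency for increased incidence of pericardial edema versus DMSO baseline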
Summary of the method: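 Zebrafish larvae are exposed from early development to 120 hpf at 28C, with 0.64% DMSO final. Each surviving larva receives a yes/no pericardial edema call by brightfield imaging, analysed relative to the DMSO baseline.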

[5] = Tanguay_ZF_120hpf_BRAI_legacy: (Legacy) Oregon State University Tanguay Lab 120 Hour Post-fertilization zebrafish Assay for Brain Malformation (AID 2283641)
Summary of the method: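 Static exposure of staged wild-type embryos until 120 hpf, kept at 28C with light excluded and final DMSO of 0.64% (vol/vol). Presence or absence of brain malformation was noted under brightfield; mortality precluded scoring.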

[6] = Tanguay_ZF_120hpf_SOMI_legacy: (Legacy) Oregon State University Tanguay Lab 120 Hour Post-fertilization zebrafish Assay for Somite Malformation (AID 2283647)
Summary of the method: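 Somitogenesis defects are recorded as binary calls in whole larvae at 120 hpf after continuous static chemical exposure starting at 6 hpf in dechorionated 5D embryos. DMSO serves as negative control and baseline.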

[7] = Tanguay_ZF_120hpf_CFIN_legacy: (Legacy) Oregon State University Tanguay Lab 120 Hour Post-fertilization zebrafish Assay for Caudal Fin Malformation (AID 2283649)
Summary of the method: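 Single dechorionated 5D wild-type embryos are dosed at 6 hpf (final DMSO 0.64%) and held statically at 28C. Caudal fin malformation is recorded as present or absent at 120 hpf under brightfield, excluding dead embryos.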

[8] = Tanguay_ZF_120hpf_PIG_legacy: (Legacy) Oregon State University Tanguay Lab 120 Hour Post-fertilization zebrafish Assay for Pigmentation Malformation (AID 2283650)
Summary of the method: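 Tropical 5D wild-type zebrafish embryos, dechorionated with pronase at 4 hpf, were exposed singly from 6 hpf to 120 hpf statically at 28C in sealed, dark plates with 0.64% DMSO; pigmentation scored present/absent by brightfield microscopy, fitted against DMSO.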

[9] = Tanguay_ZF_120hpf_SWIM_legacy: (Legacy) Oregon State University Tanguay Lab 120 Hour Post-fertilization zebrafish Assay for Swim Bladder Malformation (AID 2283654);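 note: swim bladder malformation in each larva scored yes or no under brightfield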
Summary of the method: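 Dechorionated Tropical 5D wild-type embryos, placed singly from 6 hpf, were statically exposed at 28C to 120 hpf with 0.64% DMSO final; swim bladder malformation was scored present/absent by brightfield microscopy, gain of signal relative to DMSO controls.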

[10] = Tanguay_ZF_120hpf_TRUN_legacy: (Legacy) Oregon State University Tanguay Lab 120 Hour Post-fertilization zebrafish Assay for Truncated Body (AID 2283655)
Summary of the method: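 Single dechorionated zebrafish embryos received test chemical from 6 hpf in 0.64% DMSO, kept at 28C. At 120 hpf, brightfield inspection noted any truncated body.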

[11] = Tanguay_ZF_120hpf_NC_legacy: (Legacy) Oregon State University Tanguay Lab 120 Hour Post-fertilization zebrafish Assay for Notochord and Tail Malformation (AID 2283656)
Summary of the method: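 Dechorionated Tropical 5D wild-type zebrafish embryos, one per well from 6 hpf, statically exposed to 120 hpf at 28C in 0.64% DMSO final. Notochord distortion scored present/absent by brightfield; dead embryos excluded.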

[12] = read-out: ABC Transporter (ABCB1), ABCB1 (gene 5243); assay: CLD_ABCB1_6hr: CellzDirect (CLD) Gene Expression Assay for ABC Transporter (ABCB1) at 6 hours (AID 2283659);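 note: hits raise ABCB1 transcript above the DMSO vehicle baseline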
Summary of the method: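 Primary human hepatocytes (two donor preparations) dosed daily for two days with chemicals at multiple concentrations, 0.2% DMSO vehicle; harvested 6 h post-dose. ABCB1 mRNA induction quantified by qNPA chemiluminescence; gain-of-signal fitted versus DMSO.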

[13] = read-out: Broad substrate specificity ATP-binding cassette transporter ABCG2 (Homo sapiens) (UniProt Q9UNQ0); assay: CLD_ABCG2_6hr: CellzDirect (CLD) Gene Expression Assay for ABC Transporter (ABCG2) at 6 hours (AID 2283660)
Summary of the method: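 Primary human hepatocytes dosed daily with chemicals at multiple concentrations (0.2% DMSO vehicle), harvested 6 h after dosing. ABCG2 mRNA induction read by quantitative nuclease protection assay (qNPA) chemiluminescence; gain of signal fitted against DMSO baseline.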

[14] = Tanguay_ZF_120hpf_CIRC_legacy: (Legacy) Oregon State University Tanguay Lab 120 Hour Post-fertilization zebrafish Assay for Circulatory Malformation (AID 2283651)
Summary of the method: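 Dechorionated wild-type 5D zebrafish embryos, one per well, statically exposed from 6 to 120 hpf at 28C with 0.64% DMSO; circulatory malformation scored present/absent by brightfield microscopy at 120 hpf, dead embryos excluded.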

[15] = read-out: xenobiotic metabolism (CYP1A1), CYP1A1 (gene 1543); assay: CLD_CYP1A1_6hr: CellzDirect (CLD) Gene Expression Assay for xenobiotic metabolism (CYP1A1) at 6 hours (AID 2283661);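 for AC50: potency for transcript induction above DMSO vehicle baseline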
Summary of the method: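 Primary human hepatocytes from two donors, compound versus 0.2% DMSO vehicle. CYP1A1 mRNA measured 6 h after dosing by quantitative nuclease protection assay with chemiluminescent read-out; induction fitted relative to DMSO, cytotoxicity flagged by microscopy.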

[16] = read-out: solute carrier (SLC22A6), SLC22A6 (gene 9356); assay: LTEA_HepaRG_SLC22A6: Life Technologies and Expression Analysis (LTEA) Assay for solute carrier (SLC22A6) using HepaRG (AID 2283653; active = hit-call score of the fitted dose curve at least 0.9, where 1 is the maximum; inactive = score below 0.9); details: mRNA level, 48 h; actives raise or lower the signal
Summary of the method: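 Gene-expression endpoint in HepaRG hepatic cells: duplicate 8-point concentration-response, highest 100 uM, 48 h treatment in serum-free medium with 0.5% DMSO. SLC22A6 expression measured by qRT-PCR, normalised to ACTB/GAPDH/POLR2A.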

[17] = read-out: solute carrier (SLC10A1), SLC10A1 (gene 6554); assay: LTEA_HepaRG_SLC10A1: Life Technologies and Expression Analysis (LTEA) Assay for solute carrier (SLC10A1) using HepaRG (AID 2283657; active = hit-call score of the fitted dose curve at least 0.9, where 1 is the maximum; inactive = score below 0.9); details: mRNA level, 48 h; actives raise or lower the signal
Summary of the method: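 Differentiated HepaRG cells were plated 48 h, then exposed in serum-free induction medium for 48 h to 8 concentrations (top 100 uM, half-log steps, 0.5% DMSO). SLC10A1 mRNA was quantified by qRT-PCR normalized to ACTB, GAPDH, POLR2A; bidirectional fit versus DMSO.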

[18] = read-out: matrix metalloproteinase-1 (MMP1), MMP1 (gene 4312); assay: LTEA_HepaRG_MMP1: Life Technologies and Expression Analysis (LTEA) Assay for matrix metalloproteinase-1 (MMP1) using HepaRG (AID 2283658; active = hit-call score of the fitted dose curve at least 0.9, where 1 is the maximum; inactive = score below 0.9); details: mRNA level, 48 h; actives raise or lower the signal
Summary of the method: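 In this screen, human liver HepaRG cultures receive each chemical in duplicate for 48 h (top 100 uM, 0.5% DMSO). MMP1 expression is then quantified by TaqMan qRT-PCR with ACTB/GAPDH/POLR2A normalization.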

[19] = Tanguay_ZF_120hpf_PFIN_legacy: (Legacy) Oregon State University Tanguay Lab 120 Hour Post-fertilization zebrafish Assay for Pectoral Fin Malformation (AID 2283648);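 note: each larva judged yes or no for fin defect by brightfield with dead larvae skipped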
Summary of the method: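 Tropical 5D wild-type embryos, dechorionated with pronase at 4 hpf, were placed singly in wells at 6 hpf and statically exposed until 120 hpf at 28C, sealed and dark, with 0.64% (vol/vol) final DMSO; pectoral fin malformation scored present/absent.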

[20] = read-out: kallikrein-3 (KLK3), KLK3 (gene 354); assay: LTEA_HepaRG_KLK3: Life Technologies and Expression Analysis (LTEA) Assay for kallikrein-3 (KLK3) using HepaRG (AID 2283652; active = hit-call score of the fitted dose curve at least 0.9, where 1 is the maximum; inactive = score below 0.9); details: mRNA level, 48 h; actives raise or lower the signal
Summary of the method: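 Differentiated human HepaRG cells in serum-free induction medium exposed 48 h in duplicate, eight-point half-log series from 100 uM in 0.5% DMSO. KLK3 mRNA by qRT-PCR, normalised to ACTB, GAPDH, POLR2A; bidirectional fit versus DMSO.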

Measured: AC50

Broad substrate specificity ATP-binding cassette transporter ABCG2 (Homo sapiens), sequence (Q9UNQ0 whole entry, looked up): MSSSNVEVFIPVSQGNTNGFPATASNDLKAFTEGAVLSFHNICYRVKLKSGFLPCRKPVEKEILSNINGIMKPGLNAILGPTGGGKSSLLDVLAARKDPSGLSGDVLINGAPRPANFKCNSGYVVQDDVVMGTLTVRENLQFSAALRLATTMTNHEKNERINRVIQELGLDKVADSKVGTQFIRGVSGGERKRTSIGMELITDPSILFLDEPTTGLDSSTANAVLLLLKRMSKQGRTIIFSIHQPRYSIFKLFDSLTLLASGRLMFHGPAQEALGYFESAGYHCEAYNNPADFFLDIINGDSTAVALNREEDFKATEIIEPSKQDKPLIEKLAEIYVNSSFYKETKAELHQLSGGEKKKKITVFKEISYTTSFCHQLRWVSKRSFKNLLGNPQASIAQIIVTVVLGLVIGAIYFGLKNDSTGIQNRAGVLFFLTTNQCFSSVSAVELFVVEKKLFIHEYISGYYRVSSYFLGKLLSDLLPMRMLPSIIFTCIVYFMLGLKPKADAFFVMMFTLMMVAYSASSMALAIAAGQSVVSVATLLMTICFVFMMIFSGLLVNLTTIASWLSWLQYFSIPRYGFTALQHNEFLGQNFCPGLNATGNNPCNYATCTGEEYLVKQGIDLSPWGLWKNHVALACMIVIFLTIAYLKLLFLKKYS

CCCOCC(=Nc1ccc(Cl)cc1C(F)(F)F)n1ccnc1
not listed: [14] | [15] | [16] | [17] | [18] | [19] | [20]
inactive: all other assays above

CN(C)NC(=O)CCC(=O)O
not listed: [14] | [15] | [16] | [17] | [18] | [19] | [20]
inactive: all other assays above

Cc1ccn2nc(S(=O)(=O)Nc3c(F)cccc3F)nc2n1
not listed: [15] | [16] | [17] | [18] | [19] | [20]
inactive: all other assays above

CN(C)C(=O)Nc1cccc(C(F)(F)F)c1
not listed: [16] | [17] | [18] | [19] | [20]
inactive: all other assays above

CCOC(=O)CC(SP(=O)(OC)OC)C(=O)OCC (stereo unspecified)
active: [17] 10.1 µM
not listed: [13] | [19] | [20]
inactive: all other assays above

CCCCOC(=O)c1ccccc1C(=O)O
not listed: [11] | [15] | [16] | [17] | [18] | [20]
inactive: all other assays above

CCC(=NOC/C=C/Cl)C1=C(O)CC(C2CCOCC2)CC1=O (stereo unspecified)
not listed: [15] | [16] | [17] | [18] | [20]
inactive: all other assays above

CC(Oc1cccc(Cl)c1)C(=O)O (stereo unspecified)
not listed: [15] | [16] | [17] | [18] | [19] | [20]
inactive: all other assays above

C=C(C)[C@H]1Cc2c(ccc3c2O[C@@H]2COc4cc(OC)c(OC)cc4[C@@H]2C3=O)O1
not listed: [12] | [13] | [15] | [16] | [17] | [18] | [19] | [20]
inactive: all other assays above

CCCSP(=O)(OCC)Oc1ccc(Br)cc1Cl (stereo unspecified)
not listed: [11] | [14] | [15] | [16] | [17] | [18] | [19] | [20]
inactive: all other assays above

CON=C(C(=O)OC)c1ccccc1CON=C(C)c1cccc(C(F)(F)F)c1
active: [1] 4.07 µM | [2] 5.3 µM | [4] 8.26 µM | [5] 6.64 µM
not listed: [15] | [16] | [17] | [18] | [19] | [20]
inactive: all other assays above

FC(F)C(F)(F)OCC(Cn1cncn1)c1ccc(Cl)cc1Cl (stereo unspecified)
active: [1] 47 µM | [2] 11.7 µM | [3] 47 µM | [4] 26.1 µM | [5] 13.7 µM | [6] 48.5 µM | [19] 46.6 µM | [7] 49.2 µM | [8] 49.6 µM | [14] 17.2 µM | [9] 18.2 µM | [10] 49.6 µM
inactive: [11]

COc1cccc(C(=O)NN(C(=O)c2cc(C)cc(C)c2)C(C)(C)C)c1C
not listed: [7] | [15] | [16] | [17] | [18] | [20]
inactive: all other assays above

COP(=O)(OC)OC(Br)C(Cl)(Cl)Br (stereo unspecified)
not listed: [7] | [8] | [9] | [15] | [16] | [17] | [18] | [20]
inactive: all other assays above

CCC(CC)Nc1c([N+](=O)[O-])cc(C)c(C)c1[N+](=O)[O-]
not listed: [13] | [16] | [17] | [18] | [19] | [20]
inactive: all other assays above

CCOP(=O)(NC(C)C)Oc1ccc(SC)c(C)c1 (stereo unspecified)
active: [1] 20.9 µM | [2] 21.6 µM | [4] 25.6 µM | [5] 61.8 µM | [19] 16.9 µM | [15] 2.72 µM
inactive: [3] | [6] | [7] | [8] | [14] | [9] | [10] | [11]

CNC(=O)Oc1cccc2c1OC(C)(C)O2
not listed: [13] | [14] | [15] | [19]
inactive: all other assays above
